# GLP-1R agonist = activates the human GLP-1 receptor; 380,000 tested, 0.007% active; Potency, µM (doses to about 45.6 µM), for inactives: at the highest dose activation, actives largely listed as activators; AID 624172; P43220; HEK293 GLP-1R CRE-luciferase, luminescence, 4-6 h; cells express a hypersensitive GLP-1R form; note: potency is the fitted concentration of half-maximal effect; % of control where 0% means no effect
# Target sequence (P43220 whole entry, looked up): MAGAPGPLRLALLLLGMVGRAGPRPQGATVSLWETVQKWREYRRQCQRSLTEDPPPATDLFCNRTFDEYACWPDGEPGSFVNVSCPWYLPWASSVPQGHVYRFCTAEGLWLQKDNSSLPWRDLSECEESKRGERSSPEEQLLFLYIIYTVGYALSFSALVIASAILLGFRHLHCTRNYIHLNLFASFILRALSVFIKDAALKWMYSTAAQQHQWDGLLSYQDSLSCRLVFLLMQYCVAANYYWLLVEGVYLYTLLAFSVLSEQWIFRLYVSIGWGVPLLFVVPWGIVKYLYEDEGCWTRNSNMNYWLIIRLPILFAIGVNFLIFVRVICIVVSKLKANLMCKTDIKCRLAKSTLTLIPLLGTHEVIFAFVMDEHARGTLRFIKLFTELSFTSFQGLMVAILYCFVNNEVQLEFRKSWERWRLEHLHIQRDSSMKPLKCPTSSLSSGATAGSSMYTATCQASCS
# GLP1R cytotox = cytotoxicity in counter-screen for GLP-1R inverse agonists. HEK293 cAMP-luciferase reporter cells, luminescence, 24 h. Potency, µM (top dose mostly 38.3 µM), inactives show at the top dose activity change, negative = inhibition, actives largely listed as inhibitors. 410,000 tested, 0.13% active. AID 624418;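 note: loss of luciferase light is scored as toxicity; potency is the fitted concentration of half-maximal effect; % is set by controls: 0 for no effect and ±100 for the full control effect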
#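 MLSMR compounds, 24 hr on cells at 37 deg C/5% CO2; luminescence after luciferase reagent (12 min RT). Inhibition counted as the undesired cytotoxic outcome.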
# DRD3 agonist = activates the human D3 dopamine receptor; P35462; D3R DiscoveRx beta-arrestin cells, luminescence, 90 min; max activation, %; 410,000 tested, 0.58% active; in the data active = max activation above about 30%; note: 0% is about no effect
#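 Cells at 1500/well, incubated overnight, then treated with pinned compounds (dopamine as control) for 90 min at 37 degrees C. DiscoveRx reagent added for 30 - 60 minutes at room temperature; luminescence read.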
# ClpP mod = qHTS Assay for Activators of ClpP. AID 651965, 2013. purified B. subtilis ClpP, FRET peptide cleavage, 20 min. Potency, µM (titrated, usually from 57.5 µM), without a hit: top-dose activity change, negative = active. ATP-dependent Clp protease proteolytic subunit (Bacillus subtilis (strain 168)), P80244. 340,000 tested, 1.9% active; active = well fitted falling curve with a large enough effect; inconclusive = small, poorly fitted or top-dose-only effect; inactive = no such curve, though single readings can be large or run the other way; note: potency is the fitted concentration of half-maximal effect; the source files actives as falling curves though it sought activators and does not explain the sign; nearly all actives have a fitted effect of over 65% in size
# Target sequence (P80244 whole entry, looked up): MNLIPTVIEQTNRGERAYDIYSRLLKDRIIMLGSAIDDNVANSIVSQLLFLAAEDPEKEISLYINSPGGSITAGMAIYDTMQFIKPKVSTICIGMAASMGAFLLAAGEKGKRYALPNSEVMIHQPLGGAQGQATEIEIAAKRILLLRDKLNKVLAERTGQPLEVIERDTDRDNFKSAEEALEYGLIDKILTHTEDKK
#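 Purified B. subtilis ClpP, 10 microg/mL final in Tris/HCl pH8 with KCl, BSA, glycerol and Tween-20, cleaved an Abz/nitrotyrosine-quenched decapeptide. Fluorescence (ex 320, em 430) was read at 0 and 20 min at room temperature. Delta was normalized to 5.8 microM ADEP and DMSO/no-enzyme controls.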
# DRD3 antagonist = antagonists of human D3 dopamine receptor | P35462 | D3R cells, DiscoveRx beta-arrestin luminescence, antagonist mode; hits give low values | max response, negative = inhibition, % | 360,000 tested, 2.5% active | AID 652054; in the data active = max response below about -50%; inconclusive = no clear call, values can overlap the other calls; note: % is set by controls: 0 for no effect and ±100 for the full control effect
#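 Cells plated overnight at 1500 cells/well, then exposed to library compounds with dopamine controls for 90 minutes at 37 degrees C. DiscoveRx reagent added for 30–60 minutes at room temperature; luminescence read, quantitative HTS format.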
# GLP1R inv ag = acts as inverse agonist at human GLP-1 receptor; HEK293 GLP-1R CRE-luciferase, luminescence, 24 h; GLP-1R form is constitutively active; Potency, µM (top dose mostly 38.3 µM), for the others: at the top dose activity change, negative = inhibition, usual class: inhibitors; 410,000 tested, 1.6% active; AID 624417; note: potency is the fitted concentration of half-maximal effect; % is set by controls: 0 for no effect and ±100 for the full control effect; nearly all actives have a fitted effect of over 55% in size
#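 Constitutively active GLP-1R drives a cAMP-responsive luciferase in stably transfected HEK293 cells; test compounds are added after overnight (12 h) attachment and left 24 hr, and signal loss in luminescence marks inhibition.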
# Starred values were filed as active, the others as inactive; ? = inconclusive; . = no result given; [ ] = another dose, or the depositor's remark. An excerpt weighted towards active compounds, which were near 5.7% of everything screened. Unless noted, calls come from the whole dose curve; as a rule, active = well fitted curve in the direction sought with a large enough effect; inconclusive = small, poorly fitted or top-dose-only effect, or another doubt; inactive = no such curve, though single readings can be large; an effect the other way counts as inactive or inconclusive.
SMILES,GLP-1R agonist,GLP1R cytotox,DRD3 agonist,ClpP mod,DRD3 antagonist,GLP1R inv ag
C[C@H](O)CNC(=O)c1[nH]cnc1C(=O)Nc1ccc(CNC(=O)OC(C)(C)C)cc1,14.8%,1.3%,12.8,0.0%,0.7,35.4%
Cc1ccc(NC(=O)c2c([N+](=O)[O-])cnn2C)cc1C,-7.0%,-10.5%,-10.6,-0.1%,0.7,20.8%
Cc1ccc(-n2c(-c3ccccc3)n[nH]c2=S)c(C)c1,-5.9%,10µM*,-2.8,-11.9%,-6.5,?
O=C(CCN1CCC(c2ccccc2)C1)c1cccs1 (centres undefined),0.6%,-11.1%,-24.8,-2.0%,-66.2*,7.3%
CC(=O)c1ccc(Nc2ccc3cc(S(=O)(=O)N4CCCC4)ccc3n2)cc1,.,-12.2%,0.2,4.3%,.,?
C/C=C/c1ccc(OCCCCN2CC(C)CC(C)C2)c(OC)c1 (centres undefined),-0.6%,?,-38.9,0.0%,-74.0*,11.2µM*
COc1ccc(S(=O)(=O)N2CCCCC2)cc1NC(=O)CCOc1cc(C)ccc1C,1.3%,1.7%,4.8,2.0%,3.9,-13.9%
O=[N+]([O-])c1ccc(S(=O)(=O)N/N=C/c2ccc3c(c2)OCO3)cc1,9.4%,-1.7%,16.8,-1.6%,-20.8,17.8%
CCOC(=O)c1sc2nc(C)nc(NCCc3ccccn3)c2c1C,7.1%,-8.0%,4.8,4.3%,-2.1,26.7%
CC1CCCN(CCC(=O)Nc2ccc(Br)cc2)C1 (centres undefined),-0.1%,34.0%,-31.7,-1.3%,-86.3*,?
O=C(Cc1c[nH]c2ccccc12)OCC(=O)c1ccccc1,1.7%,0.7%,4.6,0.3%,6.5,12.6µM*
Cc1[nH]n2c(=O)cc(C(C)C)nc2c1-c1ccccc1,-2.5%,-16.5%,3.3,?,11.9,-21.1%
Clc1cccc(OCCN2CCNCC2)c1,-4.3%,24.8%,26.4,-0.1%,-20.6,?
Cc1nn2c(nc(N3CCOCC3)c3ccccc32)c1C=C(C#N)C#N,-2.3%,8.2%,0.9,-1.5%,-15.4,28.9%
Cc1oc(-c2ccc(Cl)cc2)cc1C(=O)NC1CCN(Cc2ccccc2)CC1,3.3%,0.0%,-9.5,.,-65.1*,?
O=C(N/N=C/c1cccc([N+](=O)[O-])c1O)c1cccs1,-2.7%,?,-21.3,-0.2%,-24.7,?
COc1cc2nc(N3CCCN(C)CC3)nc(N)c2cc1OC,.,.,.,3.5%,.,.
Clc1ccc2[nH]c3c(c2c1)CCc1cn[nH]c1-3,3.8%,6.2%,-3.0,28.2µM*,14.9,?
CCOC(=O)c1c(C(F)(F)F)nc2ncccn12,-8.5%,-10.1%,-0.8,25.1µM*,7.3,5.4%
O=C1C(=O)c2cccnc2-c2ncccc21,-12.9%,?,-13.1,1.0%,-87.1*,?
Cc1ccccc1-n1c(C)nnc1SCC(=O)NC1CCCc2ccccc21 (centres undefined),4.5%,2.3%,-11.0,-3.5%,-10.4,-7.9%
CCS(=O)(=O)n1nc(-c2ccco2)nc1NCc1ccc(C(C)C)cc1,.,28.0%,4.3,-0.8%,.,?
O=C(C(=O)N1CCN(C(=O)c2ccco2)CC1)c1ccccc1,.,14.3%,-5.0,-0.5%,-13.9,-4.3%
COc1ccc2c(c1)c(=O)c(C(=O)c1ccc(F)cc1)cn2CC(=O)Nc1ccc2c(c1)OCCO2,0.8%,6.1%,0.6,-2.5%,.,-7.8%
CCC1CCCCN1C(=O)C1CC(c2cc(Cl)c(OC)cc2OC)=NO1 (centres undefined),21.2%,1.9%,-27.5,-6.8%,0.0,10.2%
SMILES,GLP-1R agonist,GLP1R cytotox,DRD3 agonist,ClpP mod,DRD3 antagonist,GLP1R inv ag
COc1cc2c(C#N)c(N3CCOCC3)nc(N)c2c(N)n1,6.5%,-4.8%,-1.1,15.8µM*,-1.8,69.4%
COc1ccccc1Oc1coc2c(CN3CCOCC3)c(O)ccc2c1=O,4.7%,5.4%,12.9,.,-14.9,6.2%
CCc1ccc(NC(=O)c2ccc3c(O)c(S(=O)(=O)c4ccccc4)c(=O)[nH]c3c2)cc1,.,-2.5%,-3.0,-0.5%,.,13.6%
O=C1OCCN1C(=O)[C@H]1[C@H](c2ccc([N+](=O)[O-])cc2)C(c2cccc(Cl)c2)=NN1c1ccc(Br)cc1,-2.8%,-20.6%,15.4,0.5%,39.8,?
CCCCCCCCNCCS(=O)(=O)NCc1ccc(OC)cc1,-0.1%,-28.8%,-24.2,1.5%,-63.1*,?
COC(=O)c1sc(N)c(C(=O)OC)c1COC(=O)c1c(C)noc1C,13.4%,?,-64.2,-17.6%,-68.9*,?
CN(CC(=O)Nc1ccccc1Br)C(=O)c1ccc(-c2ccc(Cl)cc2)o1,0.2%,-18.6%,0.2,31.6µM*,-24.1,-29.4%
CC(Oc1cccc([N+](=O)[O-])c1)C(=O)NCCC1=CCCCC1 (centres undefined),6.2%,-19.8%,-5.7,-1.3%,-1.6,-23.1%
CN(C)c1ccc(NC(=O)CN2CCN(CC(=O)Nc3ccc(F)cc3)CC2)cc1,-2.0%,8.8%,7.1,-3.0%,2.3,-2.5%
N#Cc1c(N)n(C2CCCCC2)c2nc3ccccc3nc12,0.4%,265.5%,-1.9,31.6µM*,-9.4,-15.6%
Cc1ccc(SCc2ccc(C(=O)N3CCCC3)cc2)cc1,7.8%,10.5%,3.2,.,9.0,?
CC1(C(=O)Nc2cccc(C(F)(F)F)c2)Cc2c(-c3cccc(C(F)(F)F)c3)ccnc2O1 (centres undefined),-2.3%,-16.8%,-8.4,-19.4%,0.0,?
Cc1csc(=O)n1CC(=O)OCC(=O)Nc1ccc(F)c(F)c1F,-5.7%,1.7%,2.9,-1.6%,0.0,-2.4%
COc1ccc(OC)c(-c2cc(C(=O)Nc3c(C)nn(Cc4ccccc4)c3C)no2)c1,23.3%,-5.3%,35.5*,?,22.7,0.0%
CCC1Nc2ncnc(N3CCN(c4ccccc4)CC3)c2N(Cc2ccc(OC)cc2)C1=O (centres undefined),12.0%,-1.2%,-56.4,-2.8%,-148.7*,?
Cc1ccc2c(c1)c1c(n2CC(O)Cn2c(C)nc3ccccc32)CCCC1 (centres undefined),-2.4%,?,0.0,-17.8%,-11.5,?
COc1ccc(N2C(=O)CC(Sc3nnnn3-c3ccc(F)cc3)C2=O)cc1 (centres undefined),0.6%,?,-7.0,.,-59.9*,?
C/C=C(\C)CN1CCN(c2cc(C)ccc2C)CC1,-1.9%,-22.1%,-37.7,0.1%,-85.7*,0.0%
N#C/C(=C\c1c(N2CCCCC2)nc2ccccn2c1=O)C(=O)NC1CCS(=O)(=O)C1 (centres undefined),0.4%,-5.2%[1.53 µM],6.7,3.98µM*,10.5,32.3%
Cc1ccc(C(=O)NC2CCCCCC2)cc1N1CCCC1=O,3.3%,-14.7%,4.2,-2.0%,19.8,-0.7%
Cc1cc[n+](CC(=O)N2CCCc3ccccc32)cc1,-0.9%,10.0%,-26.2,.,-66.1*,7.2%
COc1ccc(CCN(C)C2CCCN(C(=O)c3sccc3C)C2)cc1OC (centres undefined),3.2%,16.2%,-10.6,0.3%,-63.7*,3.7%

# Compound activity as filed in PubChem BioAssay.
